Screen size: about 220,000 compounds; about 300 (0.14%) were called active. This is one part of a sample in which actives are shown more often than they occur.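 How the source made its calls: active means inhibition of at least 40%; inactive means inhibition below 40%.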 Where a SMILES comes first, the peptide text is derived from it. The star is where a group is joined. OPac = O=C(CO*)c1ccccc1; Bz = O=C(c1ccccc1)*

For orientation: inhibition means the relative decrease from the control value, in per cent.

For the test, the target named is Coagulation factor XI (Homo sapiens) (UniProt P03951). Nature of the test: factor XIa enzyme inhibition, large library – biochemical, 1536-well, primary screen (AID 798).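 Further: fluorescence of freed AMC excited at 355 nm; 0% = enzyme without compound and 100% = no enzyme blank.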 As to conditions: purified FXIa, Boc-Glu-Ala-Arg-AMC fluorogenic substrate; at 5 µM; stronger effect = higher value.
Sequence of Coagulation factor XI (Homo sapiens) (P03951 19-387 limits assumed): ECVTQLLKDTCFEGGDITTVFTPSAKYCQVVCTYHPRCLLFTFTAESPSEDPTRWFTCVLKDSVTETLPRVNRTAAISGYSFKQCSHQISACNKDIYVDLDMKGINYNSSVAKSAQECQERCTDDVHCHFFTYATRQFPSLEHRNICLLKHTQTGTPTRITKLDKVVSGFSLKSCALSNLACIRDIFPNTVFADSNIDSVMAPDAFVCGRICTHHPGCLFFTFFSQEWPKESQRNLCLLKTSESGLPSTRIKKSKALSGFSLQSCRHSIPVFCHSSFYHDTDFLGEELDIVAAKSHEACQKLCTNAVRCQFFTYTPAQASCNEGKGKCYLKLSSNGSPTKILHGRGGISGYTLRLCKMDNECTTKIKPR
Sequence of Coagulation factor XI (Homo sapiens) (P03951 388-625 limits assumed): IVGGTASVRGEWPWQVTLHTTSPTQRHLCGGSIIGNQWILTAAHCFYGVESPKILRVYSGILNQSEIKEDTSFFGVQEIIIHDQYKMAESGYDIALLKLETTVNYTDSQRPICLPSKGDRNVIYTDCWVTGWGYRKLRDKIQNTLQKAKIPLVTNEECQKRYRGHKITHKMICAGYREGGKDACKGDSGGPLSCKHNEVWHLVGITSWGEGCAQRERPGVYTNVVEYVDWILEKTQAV
Turning to `NC(=O)C1CCN(C(=O)COc2cccc3cccnc23)CC1`, the inhibition was 0.03% (inactive). In the case of `CN(C)C(=S)Nc1ccc(Br)cc1Cl`, the inhibition is 1.74% (inactive). For the molecule `O=C(CCl)Nc1ccc(Sc2ccc(NC(=O)CCl)cc2)cc1`, the inhibition is -1.76% (inactive). With `Cc1cccc2c1N(CCOc1ccccc1)C(=O)C2=O`, the inhibition was 1.94% (inactive). For `CCOC(=O)CNc1nc(Cl)nc(Nc2ccccc2)n1`, the inhibition is -1.06% (inactive). Take `O=C(CNC(=O)c1ccccc1)NCC(=O)OCC(=O)c1ccccc1` (Bz-Gly-Gly-OPac): the inhibition was -1.35% (inactive).

As for `CCOC(=O)C1CCN(C(=O)Nc2cccc(OC)c2)CC1`, the inhibition is -1.56% (inactive). On to `Cc1c(Br)ccc(NC(=O)COc2ccccc2C(N)=O)c1C`, for which the inhibition was 3.29% (inactive). The result for `COc1ccc(CCNC(=O)CSc2nc(-c3ccc(OC)c(OC)c3)ccc2C#N)cc1` reads -0.12% (inactive); that for `CC(C)n1c(O)c(N=Nc2ccccn2)c2ccccc21`, 0.21% (inactive). The result for `CCOc1cc(CN2CCN(C(=O)CC(C)C)CC2)ccc1OC` reads -13.4% (inactive); that for `COc1ccccc1NC(=O)c1cc(Cl)nc2ccccc12`, -7.34% (inactive). On to `O=C(CSc1ncn[nH]1)Nc1nc(-c2cccc([N+](=O)[O-])c2)cs1`, for which the inhibition was -0.78% (inactive). As for `O=C(NCc1cccs1)c1cc(-c2ccccn2)nc2ccc(Br)cc12`, the inhibition was -1.15% (inactive). In the case of `COC(=O)c1ccc(S(=O)(=O)NCc2ccccc2)n1C`, the inhibition is 13.2% (inactive).

With `O=C(Nc1ccc(Cl)cc1)Nc1ccc(C(=O)N2CCOCC2)cc1`, the inhibition is 4.9% (inactive). In the case of `FC(F)(F)c1cccc(-c2nc(COc3ccc(Cl)cc3Cl)no2)c1`, the inhibition was 2.41% (inactive). As to `O=C(Cc1ccccc1)Nc1c(C(=O)N2CCCCCC2)cnn1-c1ccccc1`, the inhibition was -2.02% (inactive).

`NC(=O)C1=C[C@@H](c2csc3ccccc23)C[C@@H](OCc2ccc(CO)cc2)O1`: the inhibition is -0.4% (inactive). As for `C/C=C(/C)C(=O)O[C@@H]1c2cc3c(c4c2[C@@]2(CO4)C(=O)C(OC)=C(OC)C=C2C[C@@H](C)[C@H]1C)OCO3`, the inhibition was 0.96% (inactive). As for `C=CCNC(=O)c1ccc2c3n(nc2c1)-c1ccc(C)cc1CO3`, the inhibition is 0.43% (inactive). On to `CCSC1=NCCN1C(=O)c1ccc(S(=O)(=O)N(CC)CC)cc1`, for which the inhibition is -2.2% (inactive). In the case of `C=CC(COCc1ccccc1)N(Cc1ccccc1)S(=O)(=O)c1ccccc1Br` (stereo unspecified), the inhibition is -5.35% (inactive). In the case of `Cc1noc(C)c1S(=O)(=O)N1CCCC(C(=O)Nc2nccs2)C1` (stereo unspecified), the inhibition was 1.07% (inactive). The result for `Cc1c(C(=O)NC(=S)NCc2cccnc2)oc2ccccc12` reads -1.74% (inactive); that for `Cc1cccc(Cn2cnc3c(N)c(C)c(C)cc32)c1`, -1.66% (inactive). `COc1ccc(/C=C/C(=O)c2ccc(OC)cc2O)cc1`: the inhibition is 2.98% (inactive). For the molecule `CC(C)OP(=O)(OC(C)C)C(Nc1ccccc1)c1cccc([N+](=O)[O-])c1` (stereo unspecified), the inhibition is 2.9% (inactive).

Take `COc1ccc(OCc2n[nH]c(=S)n2N)cc1`: the inhibition is -0.79% (inactive).

Consider `Cc1nnc(NCCO)c2ccccc12`, for which the inhibition is 6.13% (inactive).

Turning to `CCOc1ccc(S(=O)(=O)Nc2nccs2)cc1`, the inhibition was 0.82% (inactive). As for `Cc1nc2cc(NC(=O)Nc3cccc(F)c3)ccc2n1C`, the inhibition is 43.8% (active).

In the case of `CCOC(=O)CSC1=N/C(=C/c2ccc(-n3cncn3)cc2)C(=O)N1C(C)=O`, the inhibition was 3.79% (inactive).

On to `Cc1cc(-c2csc(N)n2)c(C)n1-c1ccccc1`, for which the inhibition is 2.06% (inactive).

`COC(=O)c1cc(C(=O)OCC(=O)Nc2cc(C)on2)cc([N+](=O)[O-])c1`: the inhibition was -14.4% (inactive). Regarding `Nc1[nH]c(=S)nc2nc(-c3ccccc3)c(-c3ccccc3)nc12`, the inhibition is 4.09% (inactive). In the case of `Cc1ccc(C2CCN(C(=S)Nc3cccc(Cl)c3)C2)cc1` (stereo unspecified), the inhibition was -2.9% (inactive). Regarding `Cc1cc(C(=O)OCC(=O)Nc2nnc(C(C)C)s2)c2ccccc2n1`, the inhibition is -3.05% (inactive). For `CCCCOc1ccc(C(=O)N/C(=C/C=C/c2ccccc2)C(=O)N2CCOCC2)cc1`, the inhibition was 5.26% (inactive). Consider `CCOc1ccc(/C=C2\SC(=S)N(NC(=O)c3ccncc3)C2=O)cc1OC`, for which the inhibition is 6.9% (inactive). `O=C(Nc1cccc(CCc2ccccn2)c1)c1ccc(Cl)cc1`: the inhibition is 14.3% (inactive). The result for `O=C(Nc1ccc(Cl)cc1)Nc1ccc(Oc2cccnc2)nc1` reads -6.3% (inactive); that for `O=C(C1CCN(C2CCN(Cc3cccc4c3OCO4)CC2)CC1)N1CCOCC1`, -4.01% (inactive); that for `Cc1cccc(NC(=O)c2cc(N3C(=O)CCC3=O)ccc2Cl)n1`, 45.3% (active). Take `COc1ccc(CN(Cc2ccc(OC)cc2)C(=O)c2cccs2)cc1`: the inhibition was 54.2% (active). Regarding `COCCN(C(=S)Nc1cccc(Cl)c1C)C(C)c1ccco1` (stereo unspecified), the inhibition is -2.82% (inactive). Under `Cc1ccc(NN=C2C(=O)OC(C)(C)OC2=O)c(C)c1` stands -3.38% (inactive).

As for `Cc1c(NC(=O)C(=O)N/N=C/c2cccs2)c(=O)n(-c2ccccc2)n1C`, the inhibition was -2.28% (inactive). `CCOC(=O)c1ccccc1NC(=S)N1CCC(C(N)=O)CC1`: the inhibition was -1.65% (inactive).

For the molecule `Cc1cccc(N(C(=O)Cc2cccs2)C(C(=O)NCc2ccco2)c2ccncc2)c1` (stereo unspecified), the inhibition was -1.59% (inactive). Take `COc1ccc(SC[C@H](Cc2ccccc2)N2CCN(CCc3ccccc3)CCC2=O)cc1`: the inhibition is 0.67% (inactive).

For `O=C(CSc1nnnn1-c1ccc(O)cc1)N1N=C(c2ccc3ccccc3c2)CC1c1ccccc1` (stereo unspecified), the inhibition is 8.65% (inactive).

For the molecule `CCOC(=O)COc1cc(OCC(=O)OCC)c2c(=O)cc(-c3ccccc3)oc2c1`, the inhibition was -3.59% (inactive).

As for `O=C(N/N=C/c1cc2c(cc1Br)OCO2)C1COc2ccccc2O1` (stereo unspecified), the inhibition is -10.7% (inactive). For the molecule `CC(=O)NCC(=O)N1CCCC(C(=O)c2ccc3c4c(cccc24)CC3)C1` (stereo unspecified), the inhibition was -4.06% (inactive). `Cc1ccc(OC(=O)CCC(=O)Nc2ccc(Br)cc2)cc1`: the inhibition was -1.21% (inactive). Regarding `Cc1cccc2cc(CN(C(=O)c3cccs3)c3ccccc3)c(=O)[nH]c12`, the inhibition is -1.12% (inactive). Take `CC(C)(C)NC(=O)C(=O)NN=C1CCCCCCC1`: the inhibition is -1.87% (inactive). On to `Cc1ccc(C(=O)COC(=O)c2cccc(N3C(=O)c4c(C)nc5ccccc5c4C3=O)c2)cc1C`, for which the inhibition was 8.56% (inactive). With `COc1ccccc1CN(C)c1nnnn1-c1ccccc1`, the inhibition was -0.22% (inactive). On to `CC12CN3CCN(CC(C3)/C1=N\NC(=O)c1ccccc1N)C2`, for which the inhibition is -0.67% (inactive).

For the molecule `CCCCCC(=O)Nc1ccc(S(=O)(=O)Nc2ccc(Cl)nn2)cc1`, the inhibition is -12.1% (inactive). Consider `COc1cccc(-n2nc(C(=O)N3CCN(Cc4ccccc4)CC3)c3ccccc3c2=O)c1`, for which the inhibition is -0.09% (inactive). In the case of `Cc1cccc(N2CCN(Cc3nc(C4CC4)no3)CC2)n1`, the inhibition was -4.4% (inactive). Turning to `C=CCN(C(=O)Nc1ccc2c(c1)nc(C)n2C)c1ccccc1`, the inhibition was 26.2% (inactive).

Regarding `Cc1ccc(C(=O)Nc2ccc(C)c(S(=O)(=O)N(C)C)c2)s1`, the inhibition was 6.45% (inactive). For the molecule `O=C(Nc1cccc(O)c1)c1ccc(C(=O)c2ccccc2)o1`, the inhibition is 4.5% (inactive).

Regarding `N#Cc1ccccc1NC(=O)COc1c(Br)cc(Br)c2cccnc12`, the inhibition was 0.52% (inactive). Under `Cc1cccc(Oc2c([N+](=O)[O-])c(=O)n(C)c3ccccc23)c1` stands -4.16% (inactive); under `CN1CCCN(C(=O)C2CCCCC2)CC1`, -3.43% (inactive); under `CCC(C)c1ccc(NC(=S)NCc2ccccn2)cc1` (stereo unspecified), -2.96% (inactive). Turning to `CCOC(=O)N1CCN(Cc2nc3ccc([N+](=O)[O-])cc3c(=O)n2-c2cccc(OC)c2)CC1`, the inhibition is -1.56% (inactive). Under `O=C(NCc1ccc(F)cc1)C1CCC(CNc2c(N3CCOCC3)c(=O)c2=O)CC1` (stereo unspecified) stands 1.9% (inactive); under `Cc1ccccc1Cn1c2ccccc2c2cnn(CC(=O)NCc3ccco3)c(=O)c21`, -0.28% (inactive). Turning to `Cc1nc2cc(NC(=O)NC3CC3)ccc2n1C`, the inhibition is -5.28% (inactive). As for `O=c1nc(N/N=C/c2ccco2)cn[nH]1`, the inhibition was -0.64% (inactive). As to `COc1ccc(OC)c(Cc2nnc(CCC(=O)NC3CCCC3)o2)c1`, the inhibition was 4.91% (inactive). Consider `COCCn1c(N)c(N(Cc2ccccc2)C(=O)C2CCCCC2)c(=O)[nH]c1=O`, for which the inhibition is -2.52% (inactive). With `CCOc1cc2c(Cl)ncnc2c(OCC)c1OCC`, the inhibition is -5.65% (inactive). As for `O=C1N/C(=C/c2cccn2-c2ccccc2)C(=O)N1c1cccc(Cl)c1`, the inhibition is -9.57% (inactive). For `COC(=O)Cc1[nH]n(-c2nc3ccccc3s2)c(=O)c1C(C)=Nc1ccc(OC)cc1`, the inhibition was 2.75% (inactive). The result for `CCC(C(=O)Nc1ccc2c(c1)OCCO2)c1ccccc1` (stereo unspecified) reads -1.53% (inactive); that for `Nc1c(C(=O)O)cnn1-c1ccccc1`, 15.5% (inactive); that for `CC(C)Cc1nnc(NC(=O)CCC(=O)Nc2ccc3cn[nH]c3c2)s1`, 5.73% (inactive). For the molecule `Cc1cccc(NC(=O)c2ccc3ccccc3n2)n1`, the inhibition is 0.23% (inactive). For `O=C(Nc1ccc(F)c([N+](=O)[O-])c1)C1CC(=O)N(Cc2ccccc2)C1` (stereo unspecified), the inhibition is -2.12% (inactive). The result for `COC(=O)c1sccc1NN1C(=O)c2ccccc2C1=O` reads 0.85% (inactive). As for `O=C(CCS(=O)(=O)Cc1ccccc1)Nc1ccc2c(c1)OCCO2`, the inhibition was -6.9% (inactive).

As for `COc1cc(/C=C2/C(=O)ON=C2C)ccc1OCc1cccc(F)c1`, the inhibition is -3.35% (inactive). Under `O=C(CNCCC1=CCCCC1)Nc1ccccc1N1CCCCCC1` stands -2.46% (inactive); under `C[N+]1(CC(O)COc2ccccc2)CCN(C(=O)c2ccc([N+](=O)[O-])cc2)CC1` (stereo unspecified), 0.51% (inactive).

Values taken from PubChem BioAssay AID798 (PCMD, 2007).
